The supplement of paper PMC3334620
In all, about 33,000 sequences were measured (“E-score (-0.5 to 0.5)”: median about -0.053, highest 2% from about 0.37 on). For the sample, the highest values were picked, then their nearest neighbours and some sequences at random.

target: Hap1 (UniProt P0CE41); test: PBM E-score (8-mer binding enrichment) (E-score (-0.5 to 0.5)); higher = stronger / more preferred TF binding; settings: protein concentration: 200 nM; construct: GST-DNA-binding domain
Description: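 Universal 'all 10-mer' protein binding microarrays (Agilent AMADID 015681) probed with GST-tagged S. cerevisiae TFs (full-length or DBD) made by in vitro transcription/translation (PURExpress), about 100-200 nM. Bound TF was detected with fluorescent anti-GST. Each ungapped 8-mer (which stands for itself and its reverse complement) is scored by the PBM enrichment score (E-score), a modified Wilcoxon-Mann-Whitney statistic from -0.5 to +0.5, computed with the Universal PBM Analysis Suite. Scale: above 0.35 generally sequence-specific binding.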

UniProt P0CE41, sequence (P0CE41 whole entry, the tested form may be a part): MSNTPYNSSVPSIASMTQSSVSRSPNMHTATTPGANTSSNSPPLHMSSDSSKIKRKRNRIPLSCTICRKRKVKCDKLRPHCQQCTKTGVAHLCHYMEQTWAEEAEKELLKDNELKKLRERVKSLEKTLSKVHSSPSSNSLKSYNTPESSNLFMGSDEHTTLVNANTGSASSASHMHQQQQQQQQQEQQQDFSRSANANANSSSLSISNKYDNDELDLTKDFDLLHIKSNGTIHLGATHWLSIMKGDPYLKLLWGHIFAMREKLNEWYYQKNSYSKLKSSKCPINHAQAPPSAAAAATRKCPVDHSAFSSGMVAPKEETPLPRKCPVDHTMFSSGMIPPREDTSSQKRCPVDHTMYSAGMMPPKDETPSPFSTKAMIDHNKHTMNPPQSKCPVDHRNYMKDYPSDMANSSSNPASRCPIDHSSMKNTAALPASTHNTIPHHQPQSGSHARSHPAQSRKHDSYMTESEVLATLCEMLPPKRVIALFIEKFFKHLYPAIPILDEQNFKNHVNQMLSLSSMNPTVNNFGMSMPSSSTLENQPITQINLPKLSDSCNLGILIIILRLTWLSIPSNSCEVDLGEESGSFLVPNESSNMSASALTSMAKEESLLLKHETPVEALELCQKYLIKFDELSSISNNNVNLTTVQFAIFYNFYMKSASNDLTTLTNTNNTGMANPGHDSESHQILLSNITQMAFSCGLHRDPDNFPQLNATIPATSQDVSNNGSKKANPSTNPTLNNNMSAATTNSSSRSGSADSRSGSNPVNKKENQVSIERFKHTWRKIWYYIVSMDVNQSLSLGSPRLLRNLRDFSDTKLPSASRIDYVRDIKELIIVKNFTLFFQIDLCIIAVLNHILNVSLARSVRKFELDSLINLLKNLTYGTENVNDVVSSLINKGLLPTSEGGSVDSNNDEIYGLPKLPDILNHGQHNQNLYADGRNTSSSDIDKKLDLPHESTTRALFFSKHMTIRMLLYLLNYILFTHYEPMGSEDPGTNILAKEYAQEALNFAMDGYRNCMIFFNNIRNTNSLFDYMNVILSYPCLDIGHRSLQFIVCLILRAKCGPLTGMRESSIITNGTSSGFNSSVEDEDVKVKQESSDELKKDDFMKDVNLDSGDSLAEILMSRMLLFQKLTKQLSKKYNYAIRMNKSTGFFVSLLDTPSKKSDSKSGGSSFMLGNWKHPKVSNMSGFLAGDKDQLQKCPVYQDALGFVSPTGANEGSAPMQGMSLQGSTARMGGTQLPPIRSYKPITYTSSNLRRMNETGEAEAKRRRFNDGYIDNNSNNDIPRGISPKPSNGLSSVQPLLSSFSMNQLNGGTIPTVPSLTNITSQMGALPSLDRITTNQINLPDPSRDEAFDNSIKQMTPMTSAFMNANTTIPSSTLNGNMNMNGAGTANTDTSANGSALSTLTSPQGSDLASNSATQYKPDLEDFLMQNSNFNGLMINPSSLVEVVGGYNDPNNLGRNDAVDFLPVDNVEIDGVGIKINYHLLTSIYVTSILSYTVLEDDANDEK

Row | Sequence | PBM E-score
1 | CGCAGCAA | -0.197
2 | GTCCGAAC | 0.426
3 | ATTCGTAC | 0.00708
4 | AGTCCGAT | 0.432
5 | CCGATATC | 0.458
6 | AAGCCGAA | 0.334
7 | TGGACTAA | -0.117
8 | TATCGGGA | 0.393
9 | ATTCCCGA | 0.395
10 | AAGCTCGG | 0.36
11 | GTACCTCA | -0.238
12 | CGACTGTA | -0.166
13 | AGACGGCA | -0.0262
14 | CACACCGG | 0.288
15 | CGGGCGTA | 0.395
16 | CCCTCCGG | 0.331
17 | CGGATACC | 0.218
18 | ATGGCCGG | 0.315
19 | CGGGTGAG | 0.201
20 | TGGCTTAA | -0.0483
21 | AGAGATGG | -0.0221
22 | ATACCCTG | -0.0146
23 | GGTCCGAC | 0.392
24 | ATACTCCG | 0.407
25 | ACCAAGCG | 0.0447

Row | Sequence | PBM E-score
26 | TACCCGGA | 0.38
27 | GTTGCAAA | -0.0687
28 | GGTTCCAA | 0.14
29 | AATGATCA | -0.179
30 | GAATGCAC | -0.00315
31 | GCGATAGA | 0.223
32 | AGATCCGG | 0.384
33 | CCTAGTTC | -0.00076
34 | CCGGGAAA | 0.338
35 | AAGTCCAT | -0.00211
36 | TCTCCGCA | 0.299
37 | ACGCCGTA | 0.0761
38 | ACTATCAA | 0.0295
39 | AAGTCCGA | 0.467
40 | CACGGACA | 0.312
41 | ACGAGAGC | -0.0925
42 | GCACGATA | 0.0171
43 | GGATACAC | 0.132
44 | GGCCTCTA | -0.34
45 | AAAACCGA | 0.396
46 | ATCGGTCA | 0.318
47 | CGATTTAC | 0.149
48 | ATTGAACC | -0.0801
49 | CCCGGAGG | 0.285
50 | CGTTTGAA | -0.061

Row | Sequence | PBM E-score
51 | AGAGGGGA | -0.0354
52 | CGGGCCGA | 0.379
53 | ACAGGGCC | 0.115
54 | AAGCCGGG | 0.238
55 | AAGTTATT | 0.0401
56 | CGGGGACG | 0.163
57 | ACTGTGCG | -0.13
58 | CTTGGACA | -0.0486
59 | ACCGAGAA | 0.271
60 | CGGCTACG | 0.111
61 | GAGCGCGA | 0.0945
62 | CACCGGTC | 0.227
63 | AGGATATA | 0.0407
64 | AGTCCGCA | 0.293
65 | ACTAAAGG | -0.181
66 | AAACCCGT | 0.361
67 | TCGGACAA | 0.394
68 | GGGCTATA | -0.0464
69 | ACTCCGAC | 0.353
70 | ACTTCCGA | 0.31
71 | CCGAAAAC | 0.379
72 | CCCCGTAC | 0.0387
73 | CTTCGGGC | 0.208
74 | TATGTACA | -0.124
75 | AGAACTCG | 0.0147

Row | Sequence | PBM E-score
76 | AGCTTGCC | -0.108
77 | ACGAACAT | 0.0579
78 | TCACTTAA | -0.167
79 | GTATCCGA | 0.304
80 | AACCCGAC | 0.32
81 | CGGGATTC | 0.292
82 | CCGGAGGC | 0.286
83 | AACTTCTG | -0.205
84 | AGCCGGAT | 0.418
85 | GGGCGTTA | 0.147
86 | GCTCTGTA | -0.234
87 | CCGGAGAA | 0.428
88 | AACTCCAA | -0.0924
89 | GCTCTTCC | 0.0685
90 | CTCCGAAA | 0.41
91 | CATTTAGG | -0.112
92 | AAGCCGGT | 0.332
93 | ACCGAGCT | 0.294
94 | CCCTCAAG | -0.233
95 | CGACCTTC | 0.0839
96 | GCGTCCGA | 0.305
97 | ATTGGTGA | -0.281
98 | CGAATTAC | 0.15
99 | GCCCGGAC | 0.401
100 | ATAGCCGC | 0.232

Row | Sequence | PBM E-score
101 | CAACCTTC | -0.0289
102 | AATACCGC | 0.304
103 | ACCCGCCA | -0.0193
104 | CAATTCGG | 0.267
105 | CCTATAGA | -0.198
106 | AACACCGG | 0.409
107 | GGCCGATA | 0.457
108 | GGCCGTTA | 0.333
109 | CCGGAAAG | 0.307
110 | GCGTTGCA | 0.0308
111 | CATATCGG | 0.404
112 | TATTCCGA | 0.357
113 | AGCCCTTG | -0.311
114 | GTACCGGA | 0.393
115 | CAGAACAA | -0.101
116 | CCGGACAC | 0.351
117 | AATCGGAC | 0.345
118 | GCCAGTTA | -0.14
119 | TGAGTTAA | -0.188
120 | GGGACGAC | -0.117
121 | AGCCGGAA | 0.371
122 | GAGTCCGA | 0.35
123 | ACGGGCCA | 0.226
124 | CGGCAGGA | 0.175
125 | AATCGGCA | 0.224

Row | Sequence | PBM E-score
126 | AGTTCCGG | 0.394
127 | CCCCACTC | -0.186
128 | GGCCGTAA | 0.377
129 | TCACGGAA | 0.329
130 | GGGTTTAA | 0.387
131 | AAATCCTG | -0.118
132 | GGGACTTA | 0.0397
133 | GGGGGTAC | 0.215
134 | CGGGCCCG | 0.419
135 | AAATTGAG | -0.0939
136 | GAAACCGA | 0.274
137 | CACCAATC | -0.0582
138 | TCGATAAA | 0.146
139 | CGGATGTC | 0.35
140 | CATAAGAC | 0.0262
141 | GAACCCGA | 0.23
142 | ACCGGATA | 0.359
143 | ATCCGGAC | 0.439
144 | ATCCGGTG | 0.411
145 | GATCTGCC | 0.03
146 | GGGCTTTA | 0.132
147 | CTAACTCA | -0.177
148 | GCTACGCC | -0.0393
149 | CCGGCAAC | 0.373
150 | ATGGGTCA | -0.27

Row | Sequence | PBM E-score
151 | GGGCGGAA | 0.267
152 | CACAGCTG | -0.194
153 | GATCCGGA | 0.395
154 | CCTTGAAC | -0.1
155 | GCCCTGAA | 0.0376
156 | AAATCCAG | 0.0422
157 | ACGAGCGC | -0.00987
158 | ATACGTGC | 0.0178
159 | CCGAGCGG | 0.395
160 | ATACCGGG | 0.416
161 | CGTTTACA | -0.145
162 | GCCGGCGA | 0.364
163 | GGTACCAA | 0.0294
164 | CCCGGTAG | 0.336
165 | CCCGGGTA | 0.315
166 | GAAATCGC | 0.196
167 | CGCGCCGC | 0.228
168 | ATTTCCCA | -0.131
169 | AGGTTGTA | -0.112
170 | GTTCCGAA | 0.331
171 | CGTCCAAG | -0.111
172 | GATATATC | 0.373
173 | AAACCACG | -0.0117
